Out of some 69,000 compounds screened, about 8,600 (12%) showed an effect of 50% or more. The sample holds strong results, similar compounds and a random draw of the others, so the mix is not that of the screen.
system: Plasmodium berghei; test: Screen against P. berghei liver stage (PbLuc), transformed with Luciferase, at 10uM; assay type: functional, HepG2; conditions: tested at 10 uM

Row | Compound | INHIBITION [%]
1 | CCS(=O)(=O)c1ncc(CN2CCN(C)CC2)n1CCc1ccccc1 | 38.7
2 | CC(C)Cc1ncc2c(n1)CN(c1cc(NCCO)nc(N)n1)C2 | 27.7
3 | Cc1cc(C)n(CC2CCCN2C(=O)c2cnccn2)n1 (centres undefined) | -3.7
4 | CC(=O)Nc1nc(C(=O)N2CCCC(n3cncn3)C2)cs1 (centres undefined) | 67.6
5 | Cc1cc(F)ccc1NC(=O)NCC(C)N1CCOCC1 (centres undefined) | 39
6 | CN1CC(C(=O)NCCOc2ccc3c(c2)OCO3)CC1=O (centres undefined) | 16.9
7 | Cn1ncc(C(=O)N2CCN(S(C)(=O)=O)CC2)c1Cl | -10.95
8 | c1nc(N2CCOCC2)ncc1-c1cncn1CCCN1CCCCC1 | 26.585
9 | Cn1cccc1C(=O)N1CCc2ccc(=O)n(C)c2CC1 | 21.4
10 | CNc1cc(N2CCCC2CNCc2ccco2)ncn1 (centres undefined) | 59.8
11 | O=C(Cc1ccccn1)N1CCC2(CC1)CN(c1ncccn1)CCO2 | 27.6
12 | NC(=O)c1cccc(CNCC=Cc2ccccc2)c1 | 17.1
13 | CC(NC(=O)c1cccs1)C(=O)NCc1cccnc1N1CCCCC1 (centres undefined) | 2.26
14 | FC1(F)CCN(Cc2ccncc2)CC12CCN(c1cnccn1)C2 (centres undefined) | -13.2
15 | Cn1ccnc1NC[C@@H]1CCC[C@@H]2CN(CC3CC3)C[C@@H]21 | 76.3
16 | CCC(NC(=O)C1CCN(S(C)(=O)=O)CC1)c1ccc(C)cc1 (centres undefined) | 33
17 | COc1ccc(C)cc1-n1cnnc1CC1CCNCC1 | 64.6
18 | O=C(NCC1(N2CCOCC2)CCSC1)Nc1ccc(F)cc1 (centres undefined) | 23.5
19 | CC(C)(C)NC(=O)c1cccc(CN2CCS(=O)(=O)CC2)c1 | 47.3
20 | O=C(O)c1ccnc(-c2ccnc(NCCc3nc4c(s3)CCC4)n2)c1 | 30.9
21 | Cc1cccc(C(=O)N2CC(Cc3nccc4ccn(C)c34)C2)n1 | -23.8
22 | Cc1cccc(NC(=O)CN(C)C(=O)c2ccc(-n3cccc3)nc2)n1 | 8.08
23 | CC(Oc1cc(Cl)cc(Cl)c1)C(=O)NCCC(=O)N(C)C (centres undefined) | 30.7

Row | Compound | INHIBITION [%]
24 | Nc1nccc(C2CCN(CCO)C2)n1 (centres undefined) | 15.5
25 | Cc1ncccc1NC(=O)[C@H]1C[C@@H]2CCN(Cc3ccsc3)C[C@H]2O1 | 75.4
26 | Cc1ccc(-c2ccnc(NC(c3ncccc3C)C3CC3)n2)c(C)n1 (centres undefined) | 51.2
27 | CNc1cc2c(nn1)CCN(C(=O)c1cc(F)cc(F)c1)C2 | 17.7
28 | Cc1ccc(C(=O)NCc2cc(F)ccc2N2CCCN(C)CC2)o1 | 42.1
29 | Cc1nc([C@@H]2C[C@H]3CN(Cc4ccc5c(c4)OCO5)C[C@H]3O2)no1 | 29.4
30 | Cc1cnn(CC2CCCN2C(=O)c2cc(O)nc3ccccc23)c1 (centres undefined) | -29.8
31 | CC(C)C(=O)NCC(=O)NCC1CCN(c2cnn(C)c(=O)c2)CC1 | 26.1
32 | O=C(C1CCOC1)N1CC[C@@H](O)[C@@H]1Cc1ccccc1 (some centres undefined) | 10.7
33 | Cc1cc(CN2CCCCC2Cn2cncn2)no1 (centres undefined) | 20.8
34 | Cc1nccc(CNc2cc(N3CCCC3CO)ncn2)n1 (centres undefined) | -0.219
35 | CCC(C(=O)N1CCN(C(=O)N2CCOCC2)CC1)n1cccn1 (centres undefined) | 33
36 | CCS(=O)(=O)N1Cc2cncn2CC(C(=O)NCC2CC2)C1 (centres undefined) | 24
37 | Cc1cc(C(F)(F)F)nc(CCNc2nc(C)nc3sccc23)n1 | 43.2
38 | c1csc(CN2C[C@@H](n3cccn3)[C@H]3OCCC[C@H]32)c1 | -2.41
39 | CCOCCN1CCN(CC(O)c2ccc(C(F)(F)F)cc2)CC1 (centres undefined) | 24
40 | Cc1ccc(NC2COC3(CCN(CC(C)C)CC3)C2)nn1 (centres undefined) | 46.7
41 | O=C(c1cnc2ccc(F)cc2c1NCc1ccco1)N1CCCCC1 | -6.73
42 | Cn1cc(-c2ncc3c(c2C(=O)O)CCN(CC2CC2)C3)cn1 | 46.6
43 | CC1CN(c2ccc(NC(=O)Cn3cccn3)cc2)CCO1 (centres undefined) | 16.5
44 | Cc1cc(-c2nn(C)c(Cl)c2CN2CCOC(C(=O)O)C2)no1 (centres undefined) | 17.6
45 | O=C1C[C@H]2[C@@H](CCN2C(=O)Cc2ccccc2)N1Cc1cccnc1 | -6.05
46 | CSCCC(NC(=O)c1ccc2ccccc2n1)C(=O)NC(C)C (centres undefined) | 40.5

Row | Compound | INHIBITION [%]
47 | O=C(Cn1cccn1)N(CCO)CCSc1ccc(Cl)cc1 | 24.7
48 | CC(Nc1ncnc2c1CCNC2)c1ccc2c(c1)CCCC2 (centres undefined) | 88.6
49 | O=C(c1cnccn1)N1CCCC2(CCN(c3ncccn3)C2)C1 (centres undefined) | 9.63
50 | O=C(c1cc[nH]n1)N1CCCC1c1cc(Nc2ccccn2)n[nH]1 (centres undefined) | -20.2
51 | Cc1csc(NC(=O)C(C)Oc2ccc3c(c2)OCO3)n1 (centres undefined) | 16.2
52 | Cc1occc1C(=O)N1Cc2nccn2CC(CN2CCCC2)C1 (centres undefined) | 31.2
53 | CNC(=O)[C@H]1C[C@@H]2CN(S(=O)(=O)c3ccccc3)C[C@@H]2N1C | 30.1
54 | O=C(NCCCN1CCc2ccccc2C1)c1ccccc1Cl | -7.31
55 | Cc1ncsc1CCN(C)C(=O)c1c(O)cccc1O | 25.1
56 | Cc1cnn(CC2CN(Cc3noc(C4CC4)n3)CCO2)c1 (centres undefined) | -12.2
57 | Cc1noc(-c2ccnc(Oc3cccc(CN4CCCC4)c3F)c2)n1 | 83.3
58 | Clc1cccc(-n2cnnn2)c1N1CCCCC1 | 67.3
59 | COC(=O)NCCCn1ccnc1-c1ccccc1 | -17.4
60 | CN(C)S(=O)(=O)N1CC[C@]2(O)CCN(c3cc(C#N)ccn3)C[C@@H]2C1 | 36.5
61 | COCCN1C(=O)C[C@H]2[C@H]1CCN2Cc1cccc(C#N)c1 | 33.5
62 | CCCNCc1cc2c(C)cc(C)cc2n2c(=O)n(C)nc12 | 33
63 | CN(C)Cc1ccnc(C2CN(CCCc3ccccc3)CCO2)n1 (centres undefined) | 42.6
64 | Cn1ccnc1C(=O)NC[C@@H]1OC[C@H]2CN(CC3CC3)CC[C@H]21 | 20.4
65 | O=C(NCc1ccc(Cl)cc1)N1CCN(CC(O)C2CC2)CC1 (centres undefined) | 25.9
66 | c1cncc(CN2CC[C@H]3O[C@@H](COCC4CC4)CC[C@H]32)c1 | 44.9
67 | CN1CCOC(C)(C(=O)N2CCN(C3CCCC3)CC2)C1 (centres undefined) | 32.8
68 | Cc1ccc(N2C[C@@H]3CN(C(=O)NC4CCCC4)C[C@]3(C(=O)O)C2)nn1 | 56.6
69 | NC(=O)CN1CCCN(C(=O)Cc2ccc3ccccc3c2)CC1 | -9.98

Row | Compound | INHIBITION [%]
70 | CC(C)S(=O)(=O)NCc1cccnc1Oc1ccc(F)cc1F | 56.3
71 | NC(=O)C(NC(=O)COC1CCCC1)c1ccccc1 (centres undefined) | 45.3
72 | Cc1cc(C(=O)N2C[C@@H]3C(CN(C)CCCn4cccn4)[C@@H]3C2)c(C)o1 (some centres undefined) | 52.6
73 | Cc1nc(C2CCCN2Cc2cc(Cl)c3c(c2)OCCCO3)no1 (centres undefined) | 52.2
74 | O=C(NCc1cncc2c1CCN(Cc1ccc(F)cc1)C2)C1CC1 | -14.4
75 | C[C@@H]1CN(C(=O)CCCN2CCOCC2)C[C@@]1(O)C1CC1 | 37.7
76 | CCCc1nc(N2CCCC(CCOC)C2)c2cnn(C)c2n1 (centres undefined) | 40.6
77 | COc1cc(N(C)Cc2noc(CC(C)C)n2)ncn1 | 43
78 | CC(=O)c1cn(CCC(=O)NCCCC(=O)O)c2ccccc12 | -10.2
79 | COc1ccccc1CN1CC[C@H]2C[C@H](C(=O)N3CCCC3)O[C@H]2C1 | 64.2
80 | CCc1ccc(C(=O)Nc2ccc3c(c2)N(C)CCN(C)C3)o1 | 66.9
81 | Cc1cccc2[nH]c(C3CCCN(Cc4ccccc4C(=O)O)C3)nc12 (centres undefined) | 37.6
82 | CCOc1ccc(-n2nnc(C(=O)O)c2-c2ccncc2)cc1 | 15
83 | CC(=O)N1CCC(NC(=O)c2cc(Cl)ccc2O)CC1 | 61
84 | Cc1nc(=O)c(CC(=O)N2C[C@@H]3CC[C@H]2CN(C(=O)N(C)C)C3)c(C)[nH]1 | 0.547
85 | OC[C@@H]1CCCN1c1ccc(-c2nc(CCc3ccccc3)no2)cn1 | 43.9
86 | COCCNC(=O)Cn1c(C)cc2nc(SC)n(CC(C)C)c(=O)c21 | 89.9
87 | O=C(c1ccccn1)N1CCC2(CNS(=O)(=O)c3cnccc3O2)C1 (centres undefined) | 17.6
88 | CC(C)(C)NC(=O)NC(=O)CN1C=Nc2ccccc2S1(=O)=O | 44.3
89 | C[C@@H]1CN(C(=O)CCN2CCOCC2)CC[C@]1(C)O | 55
90 | CN(C)c1cc(CNC(=O)Nc2nncs2)ccn1 | -2.19
91 | COCC(=O)Nc1ccc(Sc2nncn2C)c(Cl)c1 | 31.7
92 | CS(=O)(=O)N1CCC(c2nnc3ccc(C(=O)NC4CCC4)cn23)C1 (centres undefined) | 37.3

Row | Compound | INHIBITION [%]
93 | Cc1nc(-c2noc3ccc(C(=O)NCCN4CCOCC4)cc23)co1 | 63
94 | CN1C(=O)CC(C(=O)O)C12CCN(Cc1ccc(F)cc1Cl)CC2 (centres undefined) | 18.8
95 | Cn1ncc2c(N3CCC(CCO)CC3)nc(C(C)(C)C)nc21 | 22.9
96 | COc1cccc2c1ccn2CCNC(C)=O | 21
97 | Cc1cc(C(=O)N(C)Cc2ccoc2)c(NC(=O)C(C)(C)C)s1 | -28.9
98 | CC(C)c1nc(CNC2CCCN(c3cccnn3)C2)no1 (centres undefined) | 78.2
99 | O=C(Cc1cccnc1)NCCS(=O)(=O)c1ccccc1F | 33.7
100 | Cc1cccc(=O)n1CCC(=O)N1CC[C@](C)(O)[C@H](C)C1 | 51.3
101 | Fc1ccc(CN2CCC3(CC2)CCN(c2ncccn2)CC3)cc1 | 56.7
102 | COc1ccc(Cl)cc1C(=O)N1CCCC(c2cc(C)[nH]n2)C1 (centres undefined) | -2.53
103 | COCCN1CCC2(CC1)CC(c1cccnc1)CO2 (centres undefined) | 16.4
104 | Cc1csc(CN2CC[C@H]3C[C@H](c4nnc(C)[nH]4)O[C@@H]3C2)n1 | 23.5
105 | CN(C)CC1CN(Cc2ccc3c(c2)OCO3)Cc2nccn2C1 (centres undefined) | 43.8
106 | O=C(CCc1nc(C2CC2)no1)c1ccc2c(c1)OCCO2 | -5.22
107 | CN(C)C(=O)N1CC[C@@H](c2ccc3ccccc3c2)[C@H](O)C1 | 2.18
108 | Cc1ccc(C2CSCCN2C(=O)c2ccoc2C)o1 (centres undefined) | 13.3
109 | CC(C)c1nncn1CCNC(=O)c1c(O)cc(F)cc1F | 8.86
110 | NC(=O)c1ccc(OCC(=O)NS(=O)(=O)c2ccc3c(c2)CCC3)cc1 | 15.533
111 | CC(C)Oc1ncccc1CNC(=O)N1CCOCC1 | 65.6
112 | CN(C)C(=O)CN1C[C@H]2CC[C@@H](C1)N(Cc1c(F)cccc1Cl)C2 | 29.8
113 | COCCn1cc(CCC(=O)Nc2c(C)nn(C)c2C)c2ccccc21 | 39.4
114 | O=C([C@H]1C[C@H]2OCC[C@H]2N(CC2CCOCC2)C1)N1CCCCO1 | 50.9
